The results in this text go back to PubChem BioAssay (NCI).

SMILES strings stand for the structures. About 83,000 compounds went through this panel and 20% of them were active in at least one assay; those are over-represented in the sample as a whole.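 Growth was measured after 48 h exposure to one concentration of compound in 96-well plates. Values under 10 count as active.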 Values without a mark were called inactive. Activity calls are given as the source filed them.

The test system of the assay is HL-60(TB) leukemia. In words: NCI-60 one-dose screen, 48 h (100 = growth as untreated, 0 = no growth, -100 = all killed). Conditions: 10 µM unless noted.
Turning to `CCOC(=O)C(CCC1=NC(C)(C)CC(C)O1)C(=O)OCC` (stereo unspecified), the growth was 56.4%.

Take `COc1ccc(NC(=O)/N=c2\oc3c(OC)cccc3cc2-c2cc3ccccc3[nH]2)cc1`: the growth was 142%.

For `Cl[C@@H]1CCO[C@H](c2cc3ccccc3c3ccccc23)C1`, the growth was 92.9%.

For `COC(=O)Nc1nc2ccc(C(=O)c3ccc(F)cc3)cc2[nH]1`, the growth is -70.4% (active).

For the molecule `CCC(C)C1NC(=O)C(CC(C)C)NC(=O)C(C)NC(=O)C(C(C)C)NC(=O)C(CCCCN)NC(=O)C(CC(C)C)NC(=O)C(C(C)C)NC(=O)[C@H](C)NC(=O)C(C(C)CC)NC(=O)C(CCCN=C(N)N)NC(=O)C(CCCCN)NC(=O)C(CCCN=C(N)N)NC(=O)C(CCCCN)NC(=O)C([C@H](C)CC)NC(=O)C(CCCCN)NC1=O` (stereo partly specified), the growth was -39.5% (active).

With `CCOC(=O)C(C(=O)OCC)C1CCCCC1`, the growth is 105%.

Take `COc1cc(/C=C/C(=O)c2cccnc2Nc2ccc(F)cc2)cc(OC)c1OC`: the growth is 5.42% (active).

`COc1cc(Cc2cc(-c3ccccc3)n[nH]c2=O)cc(OC)c1OC`: the growth was 53.4%.

For `CNCCCn1c2c(c3ccc([N+](=O)[O-])cc3c1=O)C(=O)c1cc(OC)cnc1-2`, the growth is -32.3% (active).

Turning to `O=C(NCO)c1ccccc1`, the growth is 94.4%.

On to `CC(C)NC(=O)N/C=C(\C#N)C(N)=O`, for which the growth is 137%.

Regarding `O=C(OC[C@@H]1CO1)c1cccc2c(=O)c3ccccc3[nH]c12`, the growth is -51.4% (active).

With `COC(=O)/C=C1/SC(N2N=C(c3cccs3)CC2c2ccc(F)cc2)=NC1=O` (stereo unspecified), the growth was -7.95% (active).

`NCCOc1ncccc1/C=C1\c2ccccc2-c2ccc(F)cc21`: the growth is -38.6% (active).

With `O=C(N/N=C/c1ccc(Cl)cc1)c1ccc(NC(=O)c2ccccn2)cc1`, the growth was 103%.

For `O=S(=O)(NCCCNc1nccc(-n2ccc3cccnc32)n1)c1ccc(Br)cc1`, the growth was 110%.

Regarding `N#CN1CC[C@H](C(=O)Nc2ncc(-c3ccccc3)s2)C1`, the growth was -23.2% (active).

For the molecule `CN(Cc1ccccc1)c1ccc(SC#N)cc1`, the growth was 17.5%.

Turning to `COC(=O)/C=C1/CCCCC1(C)C(=O)OC` (stereo unspecified), the growth was 102%.

Take `Cc1cc(O)c(C(C)(C)C)cc1Sc1cc(C(C)(C)C)c(O)cc1C`: the growth is -20.9% (active).

For the molecule `Clc1cc(Cl)c(OCC#CI)cc1Cl`, the growth was 47.6%.

On to `CN(C)c1ccc2c(c1)/C(=N/O)c1ccccc1-2`, for which the growth is 87.3%.

On to `O=C(O)c1ccc(N=CC(=O)c2ccc(-c3ccccc3)cc2)cc1`, for which the growth was 77.4%.

Regarding `CCCCCC/C=C\CCCCCCCCCc1cc(O)cc(OC)c1O`, the growth was -44.7% (active).

For the molecule `Cc1cccc2c1NC(=O)[C@@]21[C@H](C(=O)c2ccccc2)[C@]2(C(=O)Nc3ccccc32)[C@H]2CCCN21`, the growth is 14.6% [100 µM].

Take `CC(=O)Oc1cccc(S(=O)(=O)n2cc(C(=O)C(=O)Nc3ccncc3)c3ccccc32)c1`: the growth is 56.1%.

For `CCCCCCCCCCCCCCCCC(=O)O.CCCCCCCCCCCCCCCCCC(=O)O.CCCCCCCCCCCCCCCCCC(=O)O.CCCCCCCCCCCCCCCCCC(=O)O.CCCCCCCCCCCCCCCCCC(=O)O.CO[CH-]OC12COC1CC(O)C1(C)C(O)C(OC(C)O)C3=C(C)C(OC(=O)C(O)C([NH-])c4ccccc4)CC(O)(C(OC(=O)c4ccccc4)C21)C3(C)C.[Cu+].[Zn].[Zn].[Zn].[Zn].[Zn]` (stereo unspecified), the growth is -3.29% (active).

Take `O=C(CSc1nnc(-c2cc3c([nH]c4ccccc43)c(-c3cccc(O)c3)n2)n1-c1ccccc1)c1ccccc1`: the growth is 56.2%.

Regarding `Cc1ccc(N2C(=O)C=CC2=O)cc1`, the growth was 63.2%.

As to `O=C(Nc1ccc(F)cc1)Nc1ccc(Br)c(C(F)(F)F)c1`, the growth was -41.9% (active).

For `S=c1nc2oc(-c3ccccc3)c(-c3ccccc3)c2c(/N=C\c2ccco2)[nH]1`, the growth is 87.2%.

As to `O=[N+]([O-])c1ccc(O)cc1Br`, the growth is 99.9%.

With `COc1ccc(-c2cc(-c3ccc(Cl)cc3)c(C#N)c(=O)n2CCCCC(=O)NO)cc1`, the growth was 92.7%.

For the molecule `CNCCCNc1nc2ccccc2c2c(=O)c3cc(OC)ccc3sc12`, the growth is 56.2%.

On to `COC(=O)C1=Nc2ccc(F)cc2/C1=C\c1sc(Nc2ccc(O)cc2)nc1O`, for which the growth is 54.8%.

Consider `O=C1/C=C/[C@@H](O)[C@@H]2C[C@@H](O)C[C@H]2/C=C/CCC[C@H](CCc2ccccc2)O1`, for which the growth is 3.95% (active).
